# From PubChem BioAssay
# HepG2 tox-1: qHTS for Inhibitors of TGF-b: Cytotox Counterscreen. HepG2 CAGA-GFP viability, ATP luminescence, 18 h. Potency, µM (doses to about 46.1 µM), inactives show top-dose activity change, negative = cytotoxicity, usual class: cytotoxic. hit rate 0.76% among 410,000. AID 588856, 2011; note: potency is the fitted concentration of half-maximal effect
#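 HepG2 CAGA-GFP cells (1000/well, DMEM with 1% FBS) received compound, then TGF-beta at 500 pg/mL final, and were incubated 18 hours at 37 degrees C. Viability was read by CellTiter-Glo luminescence. Media-only wells were set as complete cell-killing and DMSO as no toxicity.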
# D3 antag: qHTS of D3 Dopamine Receptor Antagonist: qHTS; D3R cells, DiscoveRx beta-arrestin luminescence, antagonist mode; stronger effect = lower value; max response, negative = inhibition, %; hit rate 2.5% among 360,000; AID 652054, 2013; in the data active = max response below about -50%; inconclusive = no clear call, values can overlap the other calls; note: % is set by controls: 0 for no effect and ±100 for the full control effect
# Target sequence (P35462 whole entry, looked up): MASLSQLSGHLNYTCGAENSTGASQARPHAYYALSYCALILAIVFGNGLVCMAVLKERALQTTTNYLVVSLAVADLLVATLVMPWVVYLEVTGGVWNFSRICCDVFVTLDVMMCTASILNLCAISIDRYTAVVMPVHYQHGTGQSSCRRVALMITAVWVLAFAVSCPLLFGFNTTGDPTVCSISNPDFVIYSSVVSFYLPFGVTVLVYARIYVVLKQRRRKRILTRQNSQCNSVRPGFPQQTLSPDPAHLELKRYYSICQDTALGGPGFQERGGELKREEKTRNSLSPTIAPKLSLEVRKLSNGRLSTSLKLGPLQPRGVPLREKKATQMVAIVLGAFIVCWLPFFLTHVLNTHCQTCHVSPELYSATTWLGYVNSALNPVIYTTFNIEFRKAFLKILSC
#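 Cells plated overnight at 1500 cells/well, then exposed to library compounds with dopamine controls for 90 minutes at 37 degrees C. DiscoveRx reagent added for 30–60 minutes at room temperature; luminescence read, quantitative HTS format.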
# ATXN viability: Viability Counterscreen for Primary qHTS for Inhibitors of ATXN expression; S2 cells (HEK-293 line with an ATXN2-luciferase reporter) viability, CellTiter-Fluor protease fluorescence, 24 h; Potency, µM (series often up to 56.7 µM), actives largely listed as cytotoxic; hit rate 0.49% among 400,000; AID 651635, 2014; note: potency is the fitted concentration of half-maximal effect; nearly all actives have a fitted effect of over 40% in size
# DRD3 agonist: qHTS of D3 Dopamine Receptor Agonist: qHTS; D3R DiscoveRx beta-arrestin cells, luminescence, 90 min; hit rate 0.58% among 410,000; D(3) dopamine receptor (Homo sapiens), P35462; max activation, %; in the data active = max activation above about 30%; note: 0% is about no effect
#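 Agonist mode: compounds and dopamine controls were applied to plated cells for 90 min at 37 degrees C after an overnight attachment at 1500 cells/well. Luminescent read-out followed 30 - 60 minutes at room temperature with DiscoveRx detection reagent.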
# ATXN2 expr inh: Primary qHTS for Inhibitors of ATXN expression. HEK-293 ATXN2-luciferase reporter, luminescence, 24 h. Potency, µM (highest dose often 57 µM), without a hit: top-dose activity change, negative = inhibition, hits mostly inhibitors. hit rate 0.72% among 360,000. AID 1745845, 2022; note: potency is the fitted concentration of half-maximal effect; % is set by controls: 0 for no effect and ±100 for the full control effect; nearly all actives have a fitted effect of over 55% in size
#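 qHTS (up to 57 uM final) was run with 24 h compound exposure of reporter cells at 37 °C. Each well was multiplexed: SteadyGlo luminescence measured ATXN2-luciferase expression after a fluorogenic Gly-Phe-AFC viability readout (25 uM final).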
# TGFb inhibitor: qHTS for Inhibitors of TGF-b; AID 588855, 2011; hit rate 1.2% among 410,000; HepG2 CAGA-GFP TGF-b/SMAD3 reporter, GFP fluorescence, 18 h; TGF-beta stimulated, 500 pg/mL final; Potency, µM (highest dose often 46.1 µM), for the others: top-dose activity, negative = inhibition, actives largely listed as inhibitors; note: potency is the fitted concentration of half-maximal effect; % is set by controls: 0 for no effect and ±100 for the full control effect; nearly all actives have a fitted effect of over 65% in size
#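 Cell-based qHTS in HEPG2 carrying a CAGA-GFP Smad reporter; compounds added before 500 pg/mL final TGF-beta, 18 h incubation at 37 degrees C, GFP fluorescence quantified per cell by imaging cytometry.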
# TGFb confirm: qHTS for Inhibitors of TGF-b: Confirmation of Cherry Picks; shares compounds with TGFb inhibitor; HepG2 CAGA-GFP TGF-b reporter, GFP fluorescence, 18 h; cells stimulated with TGF-beta, 500 pg/mL; Potency, µM (series often up to 46.1 µM), for the others: top-dose activity, negative = inhibition, most hits filed as inhibitors; hit rate 63% among 1,600; note: potency is the fitted concentration of half-maximal effect; % is set by controls: 0 for no effect and ±100 for the full control effect; nearly all actives have a fitted effect of over 65% in size
# HepG2 tox-2: qHTS for Inhibitors of TGF-b: Cytotox Counterscreen for Cherry Picks | shares compounds with TGFb inhibitor | HepG2 CAGA-GFP viability, ATP luminescence, 18 h; cells stimulated with TGF-beta, 500 pg/mL | Potency, µM (titrated, usually from 46.1 µM), inactives show top-dose activity, negative = cytotoxicity, actives largely listed as inhibitors | hit rate 27% among 1,600; note: potency is the fitted concentration of half-maximal effect; % is set by controls: 0 for no effect and ±100 for the full control effect; nearly all actives have a fitted effect of over 70% in size
# CCL64 TGFb inh: qHTS for Inhibitors of TGF-b: CCL64 Cells Orthogonal Assay for Cherry Picks; AID 720536, 2013; hit rate 41% among 1,600; shares compounds with TGFb inhibitor; Potency, µM (series often up to 46.1 µM), inactives show at the top dose activity, negative = inhibition, hits mostly inhibitors; CCL64 CAGA-GFP reporter, TGF-b stimulated, GFP fluorescence, 18 h; note: potency is the fitted concentration of half-maximal effect; nearly all actives have a fitted effect of over 65% in size
# COP TGFb inh: qHTS for Inhibitors of TGF-b: Hit Validation in HepG2 Cells using COP promoter; shares compounds with TGFb inhibitor; HepG2 COP-GFP TGF-b reporter, GFP fluorescence, 18 h; cells stimulated by added recombinant TGF-beta; Potency, µM (top dose mostly 46.1 µM), for inactives: top-dose activity, negative = inhibition, actives largely listed as inhibitors; hit rate 3% among 1,600; AID 720537, 2013; note: potency is the fitted concentration of half-maximal effect; nearly all actives have a fitted effect of over 70% in size
# Active calls of the source: *; i = inactive; ? = inconclusive; . = no result shown. Shown are actives, neighbours in structure and some others; about 4.8% of the full set was active somewhere. Unless noted, calls come from the whole dose curve; as a rule, active = well fitted curve in the direction sought with a large enough effect; inconclusive = small, poorly fitted or top-dose-only effect, or another doubt; inactive = no such curve, though single readings can be large; an effect the other way counts as inactive or inconclusive.
SMILES,HepG2 tox-1,D3 antag,ATXN viability,DRD3 agonist,ATXN2 expr inh,TGFb inhibitor,TGFb confirm,HepG2 tox-2,CCL64 TGFb inh,COP TGFb inh
CCCCn1c(N)c(C(=O)NCc2cccs2)c2nc3ccccc3nc21,-81.7%,-16.8,i,7.1,-30.1%,10µM*,?,-25.1%,?,6.1%
CCc1ccc(NC(=O)c2ccc(F)c(S(=O)(=O)N3CCC4(CC3)OCCO4)c2)cc1,-2.9%,.,.,12.1,.,?,.,.,.,.
O=C1NCCOC(=O)[C@H](Cc2ccc(F)cc2)CC/C=C/C[C@@H]1CC(=O)N(CCO)Cc1ccccc1,-13.2%,-24.2,i,3.1,-3.7%,?,.,.,.,.
CC1=C(N2CC2)C(=O)C(CO)=C(N2CC2)C1=O,-110.4%,-95.6*,2.67µM*,-35.6,0.119µM*,0.316µM*,0.103µM*,0.206µM*,-113.1%,-86.5%
O[C@H]1CCCC[C@H]1N1CCC(c2ccccc2)CC1,.,.,i,.,.,.,.,.,.,.
Cc1ccc(-c2nnc(Nc3ccc(O)cc3)c3ccccc23)cc1S(=O)(=O)N1CCOCC1,-10.0%,.,?,-6.0,?,?,.,.,.,.
CCOC(=O)c1c(C)[nH]c(C)c1S(=O)(=O)N1CCC(C(=O)N2CCN(c3cccc(Cl)c3)CC2)CC1,-4.0%,.,i,9.2,4.7%,?,.,.,.,.
CC(=O)OC1(C)CC(C)C(=O)C(C(O)CC2CC(=O)NC(=O)C2)C1 (configuration not stated),-32.6%,7.9,?,-3.2,0.0299µM*,-91.9%,0.0517µM*,0.13µM*,0.0206µM*,4.9%
CCCCn1c(N)c(C(=O)OCCOC)c2nc3ccccc3nc21,-9.1%,-8.8,.,6.8,-28.1%,-23.9%,.,.,.,.
CC(C)c1ccc(N2C(=O)NC(=O)/C(=C\C=C\c3ccco3)C2=O)cc1,0.9%,-14.6,28.2µM*,0.6,?,10µM*,4.11µM*,7.31µM*,5.8µM*,34.1%
Cc1[nH]c2ccc(OC(F)(F)F)cc2c1CCNCc1ccc(Cl)cc1,11.2µM*,-25.2,?,-1.8,20µM*,10µM*,?,?,?,?
CCOc1cccc(CNCCc2c(C)[nH]c3ccc(OC(F)(F)F)cc23)c1O,-0.7%,18.5,?,5.3,.,-9.2%,.,.,.,.
Cc1[nH]nc2ccc(-c3cncc(OC[C@@H](N)Cc4c[nH]c5ccccc45)c3)cc12,-86.6%,16.7,.,-4.3,2.24µM*,1µM*,1.64µM*,1.3µM*,-103.4%,-53.1%
